# Data published in PMC5540273 (PLoS ONE, 2017).
# Where two headings read alike, the source gives them in different places.
# Columns and labels:
# [1] = tested on: FYN; details: concentration: 1 μM, replicates: in singlicate; n = 1
# [2] = tested on: GAK; details: concentration: 1 μM, replicates: in singlicate; n = 1
# [3] = tested on: T1, GCN2(Kin.Dom.2,S808G); details: concentration: 1 μM, replicates: in singlicate; n = 1
# T1 construct: gene EIF2AK4
# [4] = tested on: GRK1; details: concentration: 1 μM, replicates: in singlicate; n = 1
# [5] = tested on: T2, GRK2; details: concentration: 1 μM, replicates: in singlicate; n = 1
# T2 construct: gene ADRBK1
# [6] = tested on: T3, GRK3; details: concentration: 1 μM, replicates: in singlicate; n = 1
# T3 construct: gene ADRBK2
# [7] = tested on: GRK4; details: concentration: 1 μM, replicates: in singlicate; n = 1
# [8] = tested on: GRK7; details: concentration: 1 μM, replicates: in singlicate; n = 1
# [9] = tested on: GSK3A; details: concentration: 1 μM, replicates: in singlicate; n = 1
# [10] = tested on: GSK3B; details: n = 1
# [11] = tested on: T4, HASPIN; details: concentration: 1 μM, replicates: in singlicate; n = 1
# T4 construct: gene GSG2
# [12] = tested on: HCK; details: concentration: 1 μM, replicates: in singlicate; n = 1
# [13] = tested on: HIPK1; details: concentration: 1 μM, replicates: in singlicate; n = 1
# [14] = tested on: HIPK2; details: concentration: 1 μM, replicates: in singlicate; n = 1
# [15] = tested on: HIPK3; details: concentration: 1 μM, replicates: in singlicate; n = 1
# [16] = tested on: HIPK4; details: concentration: 1 μM, replicates: in singlicate; n = 1
# [17] = tested on: HPK1; details: concentration: 1 μM, replicates: in singlicate; n = 1
# [18] = tested on: HUNK; details: concentration: 1 μM, replicates: in singlicate; n = 1
# [19] = tested on: ICK; details: concentration: 1 μM, replicates: in singlicate; n = 1
# [20] = tested on: IGF1R; details: concentration: 1 μM, replicates: in singlicate; n = 1
# [21] = concentration: 1 μM, replicates: in singlicate
# 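Also: KINOMEscan kinase panel screen.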
smiles,measurement,setting,value
Cc1ccc(Nc2ccnc(Nc3ccc(C)c(F)c3)n2)cc1O.Cl [GW582868],%Inh,[1],79%
same,%Inh,[2],53%
same,%Inh,[3],36%
same,%Inh,[4],100%
same,%Inh,[5],0%
same,%Inh,[6],70%
same,%Inh,[7],0%
same,%Inh,[8],0%
same,%Inh,[9],14%
same,%Inh,[10]; [21],7%
same,%Inh,[11],10%
same,%Inh,[12],29%
same,%Inh,[13],0%
same,%Inh,[14],0%
same,%Inh,[15],0%
same,%Inh,[16],4%
same,%Inh,[17],30%
same,%Inh,[18],0%
same,%Inh,[19],2%
same,%Inh,[20],0%
O=C(Nc1n[nH]c2cc(-c3cccs3)ccc12)C1CC1 [SB-731284],%Inh,[1],0%
same,%Inh,[2],0%
same,%Inh,[3],0%
same,%Inh,[4],56%
same,%Inh,[5],0%
same,%Inh,[6],0%
same,%Inh,[7],47%
same,%Inh,[8],0%
same,%Inh,[9],52%
same,%Inh,[10]; 1 µM,57%
same,%Inh,[11],0%
same,%Inh,[12],0%
same,%Inh,[13],37%
same,%Inh,[14],4%
same,%Inh,[15],63%
same,%Inh,[16],6%
same,%Inh,[17],0%
same,%Inh,[18],0%
same,%Inh,[19],78%
same,%Inh,[20],0%
Cc1ccc(C)c(NC(=O)Nc2ccc(C)c(-c3ccc(C(=O)Nc4ccncc4)cc3)c2)c1 [GSK1398473],%Inh,[1],25%
same,%Inh,[2],0%
same,%Inh,[3],0%
same,%Inh,[4],0%
same,%Inh,[5],0%
same,%Inh,[6],9%
same,%Inh,[7],0%
same,%Inh,[8],0%
same,%Inh,[9],0%
same,%Inh,[10]; [21],12%
same,%Inh,[11],0%
same,%Inh,[12],92.4%
same,%Inh,[13],0%
same,%Inh,[14],0%
same,%Inh,[15],12%
same,%Inh,[16],0%
same,%Inh,[17],36%
same,%Inh,[18],0%
same,%Inh,[19],8%
same,%Inh,[20],0%
CC(C)NCC(Cc1ccccc1)NC(=O)c1cc(Br)c(-c2ccnc3[nH]ccc23)s1.Cl.Cl (centres unmarked) [GSK1383281],%Inh,[1],2%
same,%Inh,[2],51%
same,%Inh,[3],33%
same,%Inh,[4],72%
same,%Inh,[5],79%
same,%Inh,[6],87%
same,%Inh,[7],0%
same,%Inh,[8],91.5%
same,%Inh,[9],7%
same,%Inh,[10]; [21],0%
same,%Inh,[11],89%
same,%Inh,[12],0%
same,%Inh,[13],30%
same,%Inh,[14],0%
same,%Inh,[15],35%
same,%Inh,[16],91.6%
same,%Inh,[17],44%
same,%Inh,[18],0%
same,%Inh,[19],11%
same,%Inh,[20],4%
COc1cccc(NC(=O)NCCNc2ccnc(Nc3ccc(F)cc3)n2)c1 [GSK1379879],%Inh,[1],0%
same,%Inh,[2],0%
same,%Inh,[3],0%
same,%Inh,[4],0%
same,%Inh,[5],0%
same,%Inh,[6],68%
same,%Inh,[7],0%
same,%Inh,[8],0%
same,%Inh,[9],11%
same,%Inh,[10]; [21],16%
same,%Inh,[11],0%
same,%Inh,[12],0%
same,%Inh,[13],0%
same,%Inh,[14],0%
same,%Inh,[15],7%
same,%Inh,[16],0%
same,%Inh,[17],34%
same,%Inh,[18],11%
same,%Inh,[19],10%
same,%Inh,[20],0%
Fc1cc(Cl)ccc1Nc1ccnc2cc(-c3ccc(CN4CCSCC4)o3)ccc12 [GW560106],%Inh,[1],90.5%
same,%Inh,[2],84%
same,%Inh,[3],0%
same,%Inh,[4],0%
same,%Inh,[5],0%
same,%Inh,[6],32%
same,%Inh,[7],3%
same,%Inh,[8],0%
same,%Inh,[9],22%
same,%Inh,[10]; [21],0%
same,%Inh,[11],28%
same,%Inh,[12],95.3%
same,%Inh,[13],3%
same,%Inh,[14],0%
same,%Inh,[15],0%
same,%Inh,[16],0%
same,%Inh,[17],20%
same,%Inh,[18],71%
same,%Inh,[19],0%
same,%Inh,[20],25%
COc1cccc(CC(=O)N2CCc3cc(-c4cn(C)c5ncnc(N)c45)ccc32)c1 [GSK2608899],%Inh,[1],9%
same,%Inh,[2],31%
same,%Inh,[3],70%
same,%Inh,[4],0%
same,%Inh,[5],0%
same,%Inh,[6],0%
same,%Inh,[7],9%
same,%Inh,[8],0%
same,%Inh,[9],0%
same,%Inh,[10]; [21],15%
same,%Inh,[11],0%
same,%Inh,[12],0%
same,%Inh,[13],0%
same,%Inh,[14],0%
same,%Inh,[15],22%
same,%Inh,[16],56%
same,%Inh,[17],55%
same,%Inh,[18],3%
same,%Inh,[19],6%
same,%Inh,[20],17%
COc1ccc(C)c(Nc2ccnc(Nc3ccc(-c4cnc[nH]4)cc3)n2)c1.Cl [GW784041],%Inh,[1],56%
same,%Inh,[2],52%
same,%Inh,[3],100%
same,%Inh,[4],0%
same,%Inh,[5],0%
same,%Inh,[6],0%
same,%Inh,[7],27%
same,%Inh,[8],15%
same,%Inh,[9],32%
same,%Inh,[10]; [21],0%
same,%Inh,[11],0%
same,%Inh,[12],63%
same,%Inh,[13],48%
same,%Inh,[14],0%
same,%Inh,[15],0%
same,%Inh,[16],30%
same,%Inh,[17],0%
same,%Inh,[18],0%
same,%Inh,[19],0%
same,%Inh,[20],12%
Cn1cc(-c2ccc3c(c2)CCN3C(=O)Cc2cc(F)cc(F)c2F)c2c(N)ncnc21 [GSK2634140],%Inh,[1],0%
same,%Inh,[2],17%
same,%Inh,[3],40%
same,%Inh,[4],11%
same,%Inh,[5],0%
same,%Inh,[6],0%
same,%Inh,[7],0%
same,%Inh,[8],0%
same,%Inh,[9],0%
same,%Inh,[10]; [21],1%
same,%Inh,[11],32%
same,%Inh,[12],0%
same,%Inh,[13],0%
same,%Inh,[14],0%
same,%Inh,[15],15%
same,%Inh,[16],0%
same,%Inh,[17],57%
same,%Inh,[18],12%
same,%Inh,[19],0%
same,%Inh,[20],21%
CN(c1ccc2c(c1)nc(NCc1ccccc1)n2C)c1ccnc(Nc2ccc(CS(C)(=O)=O)cc2)n1.Cl [GW811603],%Inh,[1],69%
same,%Inh,[2],0%
same,%Inh,[3],0%
same,%Inh,[4],0%
same,%Inh,[5],35%
same,%Inh,[6],8%
same,%Inh,[7],33%
same,%Inh,[8],16%
same,%Inh,[9],0%
same,%Inh,[10]; [21],0%
same,%Inh,[11],3%
same,%Inh,[12],49%
same,%Inh,[13],41%
same,%Inh,[14],46%
same,%Inh,[15],0%
same,%Inh,[16],38%
same,%Inh,[17],72%
same,%Inh,[18],0%
same,%Inh,[19],29%
same,%Inh,[20],6%
